# From PubChem BioAssay (NCI)
# The panel holds about 79,000 compounds, 15% with a hit somewhere; the sample as a whole holds those more often. Activity calls are given as the source filed them. No stated cut-off is given here; in the data, active means growth inhibition above about 70%; inactive means the rest.
# Assay: NCI Yeast Anticancer Drug Screen. Data for the mec2-1 strain (AID 157)
# Settings: S. cerevisiae mec2-1 strain, at 50.0 µM, stronger effect = higher value
# Outline: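 mec2-1 yeast strain, carrying an alteration in DNA damage repair or cell cycle control, was exposed to compounds; growth inhibition was measured relative to vehicle-treated controls.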
row,SMILES,growth inhibition
1,CCC/C(Cl)=N\OC(=O)Nc1cccc(C(F)(F)F)c1,91.8% (active)
2,[O-][n+]1c2ccc(O)cc2nc2ccc(Cl)cc21,75% (active)
3,Clc1ccccc1C1OC1c1ccccc1Cl (stereo not given),21.9% (inactive)
4,c1ccc2c(c1)c1ncccc1c1nccnc21,14.7% (inactive)
5,CC(=O)Nc1ccc2c(c1)C(=Nc1ccc(C(=O)O)cc1)c1ccccc1-2,65.8% (inactive)
6,COc1ccc(OC)c2cc3ccccc3cc12,85.2% (active)
7,COc1cc(C2c3cc4c(cc3OC(NNc3ccccc3)C2C)OCO4)cc(OC)c1OC (stereo not given),40.5% (inactive)
8,O=C1c2cc([N+](=O)[O-])ccc2-c2cccc(F)c21,59.7% (inactive)
9,CCCCCCCCCCCC(=O)N(C)C,92.7% (active)
10,CCCCCCCCCCCC1=C(O)C(=O)C=C(O)C1=O,37.9% (inactive)
11,Cc1ccc(CSC(N)=Nc2ccccc2)cc1C,24.2% (inactive)
12,CCCCCCCCCCC1CCC(=O)O1 (stereo not given),98.8% (active)
13,O=[N+]([O-])c1cc(CCl)ccc1CCl,98.9% (active)
14,Nc1ccc2c(c1)C(=O)c1cccc(N)c1C2=O,53.9% (inactive)
15,CCCCCCCCCCNC(=O)OCC,93.5% (active)
16,CC1=C(C)Cc2c(O)ccc(O)c2C1,45.8% (inactive)
17,COc1ccc2c(c1)C(=O)c1ccccc1C2,24.4% (inactive)
18,CCC(=O)OCCn1c2nc(=O)[nH]c(=O)c-2nc2cc(C)c(C)cc21,42.9% (inactive)
19,O=C(OCCN1CCCCCC1)C(c1ccsc1)C1CCCCC1 (stereo not given),33.4% (inactive)
20,Oc1c(Br)cc(Br)cc1C1CCCCC1,90.8% (active)
